Drawing on PubChem BioAssay AID651742 (Broad Institute, 2012), this text covers cytotoxicity (signal decrease) for 60 compounds.

Each structure is given as a SMILES string. Screen size: about 5,600 compounds; about 780 (14%) were called active. About 3% were inconclusive and are not listed.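 The calls were made as follows: active = mean signal decrease across replicates above about 35% based on untreated-well scatter, with enough replicates individually passing (limit read from the data); inconclusive = no rule stated though some were filed; inactive = the rest.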 These entries were drawn from the full list.

This assay is described as follows: cytotoxicity in mouse NIH/3T3 fibroblasts, confirmation, cytotoxicity control for T. cruzi proliferation inhibitor project, cell-based, cherry-pick, single point (AID 651742).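 Also: 0% = median of neutral control wells and 100% = median of positive control wells.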 To be noted: NIH/3T3 viability, CellTiter-Glo ATP luminescence, 90 h; at 8.35 µM; stronger effect = higher value.
As for `C[C@H](CO)N1C[C@H](C)[C@@H](CN(C)S(=O)(=O)c2ccc(F)cc2)Oc2cc(C3=CCCC3)ccc2S1(=O)=O`, the cytotoxicity (signal decrease) is 50.5% (active).
As for `COc1cccc(S(=O)(=O)N2CCCCN3[C@H](CO)[C@H](c4ccc(-c5ccncc5)cc4)[C@H]3C2)c1`, the cytotoxicity (signal decrease) is 9.65% (inactive).
Next, `Cc1ccc(S(=O)(=O)Nc2ccc3c(c2)C(=O)N([C@@H](C)CO)C[C@@H](C)[C@H](CN(C)C(=O)Nc2cccc4ccccc24)OCCCC[C@H](C)O3)cc1`: -10.9% (inactive).
Next, `N#C[C@H]1[C@@H](c2ccc(C3=CCCCC3)cc2)[C@@H](CO)N1C(=O)NC1CCCCC1`: 42.8% (active); `C[C@H]1CN([C@@H](C)CO)C(=O)c2ccccc2-c2ccccc2CO[C@@H]1CN(C)S(=O)(=O)c1ccc(C(F)(F)F)cc1`: 38.8% (active); `C[C@@H]1CN([C@H](C)CO)S(=O)(=O)c2ccc(C#CC3CCCC3)cc2O[C@@H]1CN(C)Cc1cccnc1`: 48.5% (active).
Next, `Cc1cccc(-c2ccc([C@H]3[C@@H](CO)N4CCCCN(Cc5cncnc5)C[C@H]34)cc2)c1`: 17.8% (inactive); `C[C@@H]1CN([C@H](C)CO)C(=O)Cc2cc(NC(=O)c3ccncc3)ccc2O[C@H]1CN(C)Cc1ccc(-c2ccccc2)cc1`: 32.8% (inactive).
Regarding `O=C(c1cccc(F)c1)N1CC[C@@H]2[C@@H](CO)Nc3ccc(C#Cc4cccc(F)c4)cc3[C@@H]21`, the cytotoxicity (signal decrease) is 27.7% (inactive).
The same measure for `Cc1ccc(S(=O)(=O)N(C)C[C@H]2OCCCC[C@H](C)Oc3ccc(NC(=O)Cc4ccccc4)cc3C(=O)N([C@@H](C)CO)C[C@@H]2C)cc1`: -1.37% (inactive); for `C[C@@H]1CCCCO[C@H](CN(C)Cc2ccc(C(F)(F)F)cc2)[C@H](C)CN([C@H](C)CO)C(=O)c2cc(NC(=O)Nc3ccc(F)cc3)ccc2O1`: -14.3% (inactive).
For the compound `C[C@@H]1CN([C@@H](C)CO)C(=O)c2cc(C#Cc3ccccc3)cnc2O[C@H]1CN(C)C(=O)c1ccccn1`, the cytotoxicity (signal decrease) is 15.5% (inactive).
The same measure for `C[C@H](CO)N1C[C@H](C)[C@H](CN(C)Cc2cccnc2)Oc2cc(C#CC3CCCC3)ccc2S1(=O)=O`: 32% (inactive).
Next, `COc1ccc(S(=O)(=O)Nc2ccc3c(c2)C(=O)N([C@H](C)CO)C[C@H](C)[C@H](CN(C)Cc2ccc(C(F)(F)F)cc2)O3)cc1`: 29% (inactive).
Next, `C[C@H](CO)N1C[C@H](C)[C@H](CN(C)C(=O)Nc2ccc3c(c2)OCO3)Oc2ncc(C#Cc3cccc(F)c3)cc2C1=O`: 66.2% (active); `Cc1ccccc1-c1ccc([C@@H]2[C@H](CO)N3CCCCN(S(=O)(=O)c4ccc(F)cc4)C[C@@H]23)cc1`: 43.8% (active).
With `C[C@H](CO)N1C[C@H](C)[C@H](CN(C)Cc2ccc(-c3ccccc3)cc2)Oc2ccc(NC(=O)Nc3ccc(F)cc3)cc2CC1=O`, the cytotoxicity (signal decrease) is 43.5% (active).
The same measure for `C[C@@H]1CN([C@H](C)CO)C(=O)c2cccc(NC(=O)c3ccc(-c4nccs4)cc3)c2O[C@@H]1CN(C)C(=O)Nc1ccc(C(F)(F)F)cc1`: 26% (inactive); for `Cc1ccccc1-c1ccc([C@H]2[C@H]3CN(S(=O)(=O)c4ccc(F)cc4)CCCCN3[C@H]2CO)cc1`: 12% (inactive); for `O=C(C1CCC1)N1CCCCN2[C@H](CO)[C@H](c3ccc(-c4cccc(F)c4)cc3)[C@@H]2C1`: 30.8% (inactive).
The same measure for `C[C@H]1CN([C@@H](C)CO)C(=O)Cc2cc(NC(=O)Cc3cn(C)c4ccccc34)ccc2O[C@@H]1CN(C)Cc1ccccc1`: -12.8% (inactive); for `C[C@@H]1CN([C@H](C)CO)C(=O)c2cc(NC(=O)Nc3ccc(F)cc3)ccc2O[C@@H](C)CCCCO[C@H]1CN(C)Cc1ccc(Cl)c(Cl)c1`: 40.8% (active); for `COc1ccccc1-c1ccc2c(c1)O[C@H](CN(C)S(=O)(=O)c1ccc(C)cc1)[C@@H](C)CN([C@H](C)CO)S2(=O)=O`: 26.4% (inactive).
`COc1ccc(CN(C)C[C@H]2Oc3ccc(NS(=O)(=O)c4ccc(Cl)cc4)cc3CC(=O)N([C@@H](C)CO)C[C@H]2C)cc1`: the cytotoxicity (signal decrease) is 12.2% (inactive).
Next, `COc1ccc(S(=O)(=O)N2CCCCN3[C@H](C2)[C@H](c2ccc(C#CCC(C)C)cc2)[C@@H]3CO)cc1`: 20.8% (inactive).
Next, `C[C@@H]1CCCCO[C@@H](CN(C)Cc2ccc3c(c2)OCO3)[C@@H](C)CN([C@@H](C)CO)C(=O)c2cc(NC(=O)Nc3ccccc3)ccc2O1`: 6.98% (inactive); `Cc1ccc(-c2cnc3c(c2)C(=O)N([C@@H](C)CO)C[C@@H](C)[C@H](CN(C)Cc2ccccc2F)O3)cc1`: 33% (inactive).
Next, `C[C@@H]1CCCCO[C@@H](CN(C)Cc2ccc(Cl)c(Cl)c2)[C@H](C)CN([C@H](C)CO)C(=O)c2cc(NC(=O)Nc3ccc(F)cc3)ccc2O1`: 3.22% (inactive); `CN(C)CC#Cc1ccc([C@H]2[C@H]3CN(S(=O)(=O)c4ccccc4F)CCCCN3[C@H]2CO)cc1`: 20.2% (inactive).
Take `C[C@H]1CCCCO[C@H](CN(C)Cc2ccccc2)[C@@H](C)CN([C@@H](C)CO)C(=O)c2cc(NC(=O)c3ccccc3)ccc2O1`: the cytotoxicity (signal decrease) was -15.3% (inactive).
Next, `CN1C(=O)c2cc(NC(=O)Nc3ccccc3F)ccc2OC[C@H]2O[C@H](CC(=O)NCc3ccc(-c4ccccc4)cc3)CC[C@H]21`: 8.3% (inactive); `O=C(c1ccncc1)N1CCCCN2[C@H](CO)[C@H](c3ccc(-c4ccccc4)cc3)[C@H]2C1`: 6.21% (inactive).
For `Cc1ccc(S(=O)(=O)N(C)C[C@@H]2OCCCC[C@@H](C)Oc3ccc(NS(=O)(=O)c4ccc(F)cc4)cc3C(=O)N([C@H](C)CO)C[C@H]2C)cc1`, the cytotoxicity (signal decrease) is -0.859% (inactive).
Next, `C[C@@H]1CN([C@H](C)CO)S(=O)(=O)c2ccc(-c3cccc(C#N)c3)cc2O[C@@H]1CN(C)C(=O)Nc1ccccc1F`: 45.7% (active).
`C[C@H](CO)N1C[C@H](C)[C@@H](CN(C)C(=O)Nc2cc(F)ccc2F)Oc2cc(C#CC3CC3)ccc2S1(=O)=O`: the cytotoxicity (signal decrease) was -4.87% (inactive).
As to `C[C@@H]1CN([C@H](C)CO)C(=O)c2cc(-c3cncnc3)cnc2O[C@H]1CN(C)C(=O)Nc1ccc2c(c1)OCO2`, the cytotoxicity (signal decrease) is -12.9% (inactive).
The same measure for `O=C(C[C@@H]1C[C@@H]2c3cc(NC(=O)c4ccc5c(c4)OCO5)ccc3O[C@@H]2[C@@H](CO)O1)NCc1ccc(Cl)cc1`: -20.7% (inactive); for `CCCN(C)C[C@H]1Oc2cc(C#CC3CCCC3)ccc2S(=O)(=O)N([C@H](C)CO)C[C@@H]1C`: 26.3% (inactive); for `N#C[C@@H]1[C@@H](c2ccccc2)[C@@H](CO)N1C(=O)Cc1ccccc1`: 20.6% (inactive).
Next, `Cc1noc(C)c1S(=O)(=O)Nc1ccc2c(c1)C(=O)N([C@@H](C)CO)C[C@H](C)[C@@H](CN(C)C(=O)Nc1cccc3ccccc13)OCCCC[C@H](C)O2`: 7.99% (inactive).
Next, `Cc1ccc(S(=O)(=O)N(C)C[C@@H]2Oc3c(NC(=O)c4nc5ccccc5s4)cccc3C(=O)N([C@H](C)CO)C[C@@H]2C)cc1`: 23.6% (inactive).
`C[C@@H]1CN([C@@H](C)CO)C(=O)c2cc(NC(=O)Cc3ccccc3)ccc2O[C@@H]1CN(C)Cc1ccc(Oc2ccccc2)cc1`: the cytotoxicity (signal decrease) is 27.9% (inactive).
The same measure for `COc1ccccc1C#Cc1ccc([C@H]2[C@H](CO)N3CCCCN(C(=O)C4CCC4)C[C@@H]23)cc1`: 50.3% (active); for `CCC(=O)N1CCCCN2[C@H](C1)[C@@H](c1ccc(/C=C/c3ccccc3)cc1)[C@@H]2CO`: 38.9% (active).
Next, `CN(C)C(=O)c1ccc(-c2ccc([C@H]3[C@@H](CO)N4CCCCN(CC5CC5)C[C@H]34)cc2)cc1`: -1.46% (inactive); `C[C@@H]1CN([C@@H](C)CO)C(=O)c2cc(NC(=O)Nc3cccc4ccccc34)ccc2O[C@@H](C)CCCCO[C@H]1CN(C)Cc1ccccc1`: 22.3% (inactive); `COc1ccccc1C#Cc1ccc([C@@H]2[C@H](CO)N3CCCCN(C(=O)C4CC4)C[C@@H]23)cc1`: 17.7% (inactive).
The same measure for `N#Cc1cccc(-c2ccc([C@H]3[C@H](CO)N4CCCCN(C(=O)Nc5cccc(F)c5)C[C@@H]34)cc2)c1`: 32.4% (inactive); for `O=C(C1CC1)N1CCCCN2[C@H](CO)[C@H](c3ccc(-c4cccc(F)c4)cc3)[C@H]2C1`: 2.61% (inactive); for `O=C(NCC1CCCCC1)[C@H]1[C@H](CO)[C@H]2Cn3c(cccc3=O)[C@H]2N1C(=O)CC1CC1`: 0.341% (inactive).
Take `O=S(=O)(c1ccccc1)N1CC[C@@H]2[C@@H](CO)Nc3ccc(C#Cc4cccc(F)c4)cc3[C@@H]21`: the cytotoxicity (signal decrease) is 33% (inactive).
Next, `Cc1ccc(-c2ccc3c(c2)O[C@H](CN(C)C)[C@@H](C)CN([C@H](C)CO)S3(=O)=O)cc1`: -0.56% (inactive).
The same measure for `Cc1ccc(S(=O)(=O)Nc2ccc3c(c2)C(=O)N([C@H](C)CO)C[C@H](C)[C@H](CN(C)C(=O)Nc2ccc(F)cc2)OCCCC[C@H](C)O3)cc1`: -4.04% (inactive).
Regarding `CCCC#Cc1ccc2c(c1)O[C@@H](CN(C)C(=O)c1ccccc1F)[C@H](C)CN([C@H](C)CO)S2(=O)=O`, the cytotoxicity (signal decrease) was 19.4% (inactive).
Next, `N#Cc1ccc(-c2ccc3c(c2)[C@@H]2[C@@H](CCN2C(=O)Cc2ccncc2)[C@@H](CO)N3)cc1`: 8.03% (inactive); `O=C(Nc1cc(Cl)cc(Cl)c1)N[C@H]1CC[C@@H](CCNS(=O)(=O)c2cccc(F)c2)O[C@H]1CO`: 2.47% (inactive).
Next, `C[C@H](O)C#Cc1ccc([C@H]2[C@H]3CN(S(=O)(=O)Cc4ccccc4)CCCCN3[C@H]2CO)cc1`: 10.3% (inactive); `O=C(Nc1cccc(F)c1)N1CCCCN2[C@H](CO)[C@H](c3ccc(C#CC4CC4)cc3)[C@@H]2C1`: 35.2% (active).
The same measure for `C[C@@H]1CN([C@@H](C)CO)C(=O)c2cc(C#CC3CCCCC3)cnc2O[C@H]1CN(C)S(=O)(=O)c1ccccc1`: 17.3% (inactive); for `C[C@H](CO)N1C[C@H](C)[C@@H](CN(C)Cc2ccc(-c3ccccc3)cc2)Oc2ccc(NC(=O)CCC(F)(F)F)cc2CC1=O`: 32.2% (inactive).
